GLS inhibitor – qHTS for Inhibitors of Glutaminase (GLS); Glutaminase kidney isoform, mitochondrial (Homo sapiens), O94925; GLS enzymatic activity, qHTS titration; Potency, µM (series often up to 45.5 µM), for inactives: at the highest dose activity change, negative = inhibition, actives largely listed as inhibitors; actives 0.21% (n = 410,000); note: % is set by controls: 0 for no effect and ±100 for the full control effect
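Read-out is an Amplex red fluorescence increase coupled through glutamate oxidase and HRP, measured before and after 30 min room-temperature incubation. hKGA is in 45 mM KH2PO4 (pH 8.2) with 0.02% Tween-20; glutamine added as 1mM solution.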
Glioma ERSR ind – qHTS for Inducers of the Endoplasmic Reticulum Stress Response (ERSR) in Human Glioma: qHTS | U87-MG GRP78 promoter luciferase reporter, 16 h | Potency, µM, for the others: top-dose activation, most hits filed as activators | actives 0.02% (n = 420,000) | AID 602332, 2012; note: series mostly up to about 76 µM; % of control where 0% means no effect; nearly all actives have a fitted effect of over 35% in size
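ERSR induction read as luciferase luminescence (Bright-Glo, 10 min at room temperature) in stably transfected human U87-MG glioma cells exposed to compounds for 16 h, using GRP78 as sensor.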
PTHR1 agonist – qHTS for PTHR1 Agonists: Primary Screen; Parathyroid hormone/parathyroid hormone-related peptide receptor (Homo sapiens), Q03431; Potency, µM (titrated, usually from 115 µM), for the others: at the highest dose activation, actives largely listed as activators; actives 0.075% (n = 410,000); HEK293 GP2 PTHR1 cells, GloSensor cAMP luminescence, 1 h; AID 743266, 2014; note: nearly all actives have a fitted effect of over 55% in size
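HEK-293-derived GP2 cells expressing PTHR1 and a GloSensor cAMP reporter, 3,000/well, plated overnight, given luciferin plus IBMX (each 0.5 mM as added) for 1 h at 37 °C, then compound for 1 h at 37 °C. Luminescence was read after 15 min at room temperature.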
12-LOX inh – Primary qHTS assay for inhibitors of human arachidonate 12S-lipoxygenase (ALOX12): Round 2; Polyunsaturated fatty acid lipoxygenase ALOX12 (Homo sapiens), P18054; actives 1.1% (n = 580,000); AID 1671190, 2021; Potency, µM (top dose mostly 108 µM), without a hit: at the highest dose activity change, negative = inhibition, usual class: inhibitors; purified 12hLO, xylenol orange hydroperoxide absorbance; note: % is set by controls: 0 for no effect and ±100 for the full control effect
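Hydroperoxide product was detected by ferrous iron/xylenol orange as the 573 to 405 nm absorbance ratio. Arachidonic acid at 40 uM (final) was turned over for 30 min at room temperature by 150 nM human 12hLO, pH 7.0 Hepes buffer, after 15 min compound preincubation.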
GLP-1R agonist – qHTS of GLP-1 Receptor Agonists; HEK293 GLP-1R CRE-luciferase, luminescence, 4-6 h; cells express a hypersensitive GLP-1R form; Potency, µM (doses to about 45.6 µM), inactives show at the highest dose activation, usual class: activators; actives 0.007% (n = 380,000); note: % of control where 0% means no effect
Target sequence (P43220 whole entry, looked up): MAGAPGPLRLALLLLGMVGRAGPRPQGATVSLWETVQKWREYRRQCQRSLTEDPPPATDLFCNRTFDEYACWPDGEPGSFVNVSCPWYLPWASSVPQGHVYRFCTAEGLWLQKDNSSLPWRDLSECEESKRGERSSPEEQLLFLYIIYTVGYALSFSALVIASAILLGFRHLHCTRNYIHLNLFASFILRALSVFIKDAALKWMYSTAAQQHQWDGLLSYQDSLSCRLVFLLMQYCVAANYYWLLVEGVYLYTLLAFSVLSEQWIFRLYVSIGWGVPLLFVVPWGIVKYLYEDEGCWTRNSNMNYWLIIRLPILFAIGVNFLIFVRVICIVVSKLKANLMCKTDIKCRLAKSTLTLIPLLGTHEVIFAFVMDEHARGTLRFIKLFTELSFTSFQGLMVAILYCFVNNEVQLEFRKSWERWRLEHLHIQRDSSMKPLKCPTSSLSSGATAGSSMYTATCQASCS
GLP-1R inv ag – qHTS of GLP-1 Receptor Inverse Agonists (Inhibition Mode). Glucagon-like peptide 1 receptor (Homo sapiens), P43220. HEK293 GLP-1R CRE-luciferase, luminescence, 24 h; GLP-1R form is constitutively active. Potency, µM (top dose mostly 38.3 µM), for inactives: at the top dose activity change, negative = inhibition, hits mostly inhibitors. actives 1.6% (n = 410,000). AID 624417, 2012; note: % is set by controls: 0 for no effect and ±100 for the full control effect; nearly all actives have a fitted effect of over 55% in size
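Readout was luciferase luminescence, measured 12 min after detection reagent at room temperature. Beforehand, GLP-1R reporter HEK293 cells had sat 12 h, then received compounds for 24 hr at 37 deg C.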
* marks the source's active call; other numbers are inactive results; i = inactive; u = inconclusive; x = no result given; [ ] = dose if it differs, or a comment. Sampled rows, rich in hits. Any-hit rate of the full collection: about 2.3%. Calls come from the whole dose curve; as a rule, active = well fitted curve in the direction sought with a large enough effect; inconclusive = small, poorly fitted or top-dose-only effect, or another doubt; inactive = no such curve, though single readings can be large; an effect the other way counts as inactive or inconclusive. Potency is the fitted concentration of half-maximal effect.

SMILES	GLS inhibitor	Glioma ERSR ind	PTHR1 agonist	12-LOX inh	GLP-1R agonist	GLP-1R inv ag
COC(=O)c1ccc(CN2CCC(Oc3ccc(C(=O)N4CCCCC4)cc3)CC2)cc1	1.7%	-3.5%	-30.6%	-7.2%	-2.6%	u
COc1ccc(/C=C(/C(=O)NCc2ccccc2)c2ccccc2)cc1	-2.2%	-2.2%	i	-14.9%	0.6%	25.1µM*
CCOC(=O)/C(C#N)=N/Nc1ccc(S(=O)(=O)N2CCc3ccccc32)cc1	6.4%	-2.3%	-35.2%	u	-14.2%	-14.1%
Cc1ccc(SCC(=O)NC(=O)NC2CCCC2)c(C)c1	6.5%	0.2%	i	-29.7%	29.9%	-88.9%
CCN1/C(=C\C=C(C(C)=O)C(C)=O)Sc2ccccc21	43.7%	0.7%	-3.3%	-48.8%	25.9%	124.2%
N#CCCN1CCN(c2cc(C(=O)O)c3cc(NC(=O)c4ccccc4)ccc3n2)CC1	x	x	x	6.31µM*	x	x
Cc1cccc(NC(=O)c2ccccc2NC(=O)c2nc(-c3ccccc3)oc2C)c1	x	x	x	35.5µM*	x	x
COc1c(Cl)cc(C(=O)Nc2cccc(-c3nc4ccccc4[nH]3)c2)cc1Cl	-5.0%	-9.5%	-2.4%	0.0%	x	7.94µM*
Cc1ccc(NC(=O)C(c2ccccc2)N2CCN(C(=O)C3CC3)CC2)cc1Cl (configuration not stated)	x	x	x	16.0%	x	x
C=CC[C@]12CC=CC(=O)[C@@]1(O)O[C@H](c1ccc(OC)c(OC)c1)[C@H]2C	-3.6%	-9.5%	-84.3%	-0.6%	-0.3%	11.2µM*
N#Cc1c(N)n[nH]c1CCCNC(=O)c1cc(-c2cccs2)nc2ccccc12	x	x	x	0.9%	x	x
CC1CCCCC1NC(=O)COC(=O)c1c2c(nc3ccccc13)/C(=C\c1ccco1)CC2 (configuration not stated)	11.2µM*	2.6%	i	15.8µM*	6.6%	-18.9%
Cc1[nH]c2ccccc2c1/C=N/NC(N)=S	28.8%	-1.1%	i	10.9%	20.0%	55.1%
COc1ccc(C(=O)NC(=S)NCc2ccco2)cc1OC	0.1%	-2.2%	-20.9%[57.5 µM]	u	22.4%	3.3%
Cc1ccccc1-c1nccc(-n2ccnc2)n1	x	-0.5%	x	7.94µM*	x	x
O=S(=O)(NCC(c1ccco1)N1CCN(c2ccc(F)cc2)CC1)c1ccc2c(c1)OCCO2 (configuration not stated)	10.8%	-3.7%	-31.2%	7.9%	-2.3%	10µM*
CCCCCCCCC/C=N/NC(=S)NC1CCCCC1	x	x	x	28.2µM*	x	x
O=C(NC(=S)Nc1cccc(C(F)(F)F)c1)c1ccc2nonc2c1	0.0%	2.4%	-29.3%	35.5µM*	0.0%	u
Cc1cccc(C)c1NC(=O)c1cn(-c2ccccc2)nc1-c1ccccc1	-2.2%	-0.5%	-7.8%	-2.3%	-0.9%	-1.0%
COc1ccc2nc(SCC(=O)N3N=C(c4ccco4)CC3c3cccs3)[nH]c2c1 (configuration not stated)	x	x	x	0.5%	x	x
CCOC(=O)c1sc(CC(=O)Nc2ccccc2C)nc1C	x	x	x	8.91µM*	x	x
O=C(O)COc1ccc2c(c1)O/C(=C\c1ccco1)C2=O	10µM*	-3.6%	i	0.0%	-2.8%	1.0%
O=C(O)c1ccccc1-c1ccccc1C(=O)Nc1cccc(-c2nc3ccccc3o2)c1	-5.1%	u	-8.7%	11.2µM*	1.8%	29.4%
CCOC(=O)c1nnc(-c2ccccc2)nc1N1CCSCC1	5.3%	-4.7%	-25.8%	-19.0%	6.7%	-28.6%
CCC(C)(C)NCc1ccco1	x	x	x	21.0%	x	x
SMILES	GLS inhibitor	Glioma ERSR ind	PTHR1 agonist	12-LOX inh	GLP-1R agonist	GLP-1R inv ag
COc1ccc(C(=O)NCCSCc2ccccc2Cl)cc1OC	-7.1%	1.0%	i	50.1µM*	u	5.1%
O=C(NCCc1ccc(Cl)cc1)Nc1ccc(F)cc1	3.8%	-2.3%	u	-5.9%	6.3%	u
CC(C(=O)NCCC1=CCCCC1)c1ccc([N+](=O)[O-])cc1 (configuration not stated)	-4.6%	-0.4%	-2.5%	-15.3%	16.1%	10µM*
O=C(c1[nH]nc2c1COc1ccccc1-2)N1CCC(Cc2nncn2CC2CC2)CC1	x	x	x	110.1%	x	x
Cc1ccccc1C(=O)NNC(=S)Nc1cccc(C(F)(F)F)c1	17.8µM*	-2.7%	-16.4%	u	-0.3%	u
COC(=O)C1=C(N)OC2=C(C(=O)CCC2)C1c1ccc(Cl)cc1Cl (configuration not stated)	x	x	x	-12.0%	x	x
N#C/C(=C\c1ccc(-c2ccc(F)cc2F)o1)c1nc2ccccc2[nH]1	1.9%	6.3%	i	-17.1%	x	-1.8%
CC(C)(C)c1ccc(C(=O)Nc2ccc(Oc3cccnc3)nc2)cc1	-3.1%	-4.4%	-47.1%	160.9%	0.4%	8.91µM*
CC1CCN(c2nnc(-n3cccc3CN3CCN(C4CCCCC4)CC3)s2)CC1	x	x	x	41.4%	x	x
CNC(=O)c1sc(-c2ccccc2)nc1C	-2.1%	-1.2%	-17.8%[57.5 µM]	6.6%	0.4%	20.5%
CCN(CC(O)c1cccc(O)c1)C(=O)C12CC3CC(CC(C3)C1)C2 (configuration not stated)	6.5%	-4.6%	i	0.0%	12.6µM*	u
Brc1ccc2nc(-c3ccco3)c(CC3CCCCC3)n2c1	-29.0%	u	i	15.8µM*	-3.8%	-5.7%
C=CC[N+](C)(C)CC#Cc1ccccc1	x	x	x	-14.1%	x	x
Cc1cnc(CNc2nc(-c3ccccc3C)nc3ccccc23)cn1	x	1.1%	x	-27.1%	x	x
CC(Nc1nc(-c2ccc3c(c2)NC(=O)CO3)cs1)c1ccccc1 (configuration not stated)	7.0%	5.5%	-24.0%	u	22.0%	u
CC1(C)S[C@@H]2[C@H](NC(=O)C(C(=O)Oc3ccc4c(c3)CCC4)c3ccccc3)C(=O)N2[C@H]1C(=O)O (some centres not stated)	7.94µM*	-0.4%	x	x	-5.6%	x
CCOC(=O)c1cnc2ccccc2c1N1CCC(CO)CC1	x	x	x	-15.0%	x	x
Cc1ccc2oc(-c3cccc(NC(=O)c4ccccc4[N+](=O)[O-])c3C)nc2c1	x	x	x	-18.7%	x	x
O=C(NCCc1noc(-c2ccncc2)n1)c1ccccc1	x	x	x	8.91µM*	x	x

Screening data deposited in PubChem BioAssay by National Center for Advancing Translational Sciences (NCATS).
